This note sets out measurements from the supplement of paper PMC6555819.

For this experiment, the system named is VDR:RXRa (NR concentration 270 nM, RXRa partner concentration 90 nM). Put plainly: PBM binding z-score (relative to random genomic background probes); higher = stronger binding; sequences stand for … in GC…GCGATTGACAGCGTAGAATGAAGG
Here is the method: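 Protein-binding microarray (Agilent 4x180K custom design, double-stranded 60-nt probes: 5' GC cap, 34-nt variable region, 24-nt constant primer region; full probe sequence given). Purified or IVT nuclear receptor:RXRα heterodimers (3:1 NR:RXRα, mostly 270:90 nM) or homodimers were incubated for 1 h in PBS with 2% milk and no ligand, then detected with Alexa488 antibodies. Fluorescence from o1-orientation probes (~5 replicates averaged) was converted to z-scores against 500 random hg19 background probes. Variable regions are seed direct-repeat (DR0–DR5) sites, all their single-nucleotide variants and half-site ablations.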
CGAACTAGGTCAGAACAGGGCAGTGAAGGATGAT: the PBM binding z-score worked out at 0.903.

The sequence CCTTACGGGTCACTGACAGGTTTTAGCATTTGGA registered a PBM binding z-score of 3.31.

Take TCATATGGGTAAAGGTGAAAGTCGAACGATATGA: the PBM binding z-score turned out to be 0.608.

GCTATTAGTTGAAAGGGCAACAGAATGATTCTCG showed a PBM binding z-score of 0.688.

Consider CCTGCTAGGTCAATGGTCATCTAAAGCAGCTCGC, for which the PBM binding z-score worked out at 1.31.

Regarding CGAACGAGGGCTTGAGTTGATAGCAAATGCCGAT, the PBM binding z-score is -0.282.

Sequence GGAACGAGGGCATTCGAGATGATAGCATGGCGAT had a PBM binding z-score of 1.45.

ACAGACAGGCGATGAAGGTAACTCAGGCTATCAT: the PBM binding z-score was -0.262.

Take GATACAGGGTCAGCTAGAGGCCAGAGTATGGAAA: the PBM binding z-score was 3.33.

Consider GCAGACAGGTGAAACGCAGGTATCTCAGGGTGGC, for which the PBM binding z-score was -0.475.

ACTAGTTGGTCAGCTGAGGTCACACGCAATTCGG had a PBM binding z-score of 4.46.

For the sequence GGAACGAGGGCAAAGTTGATAGCGTCTGTCGACG, the PBM binding z-score came out at 1.39.

Sequence ATCGAAAGGTCGACGGTGAGTATACCCACCCGAA registered a PBM binding z-score of 2.62.

Sequence AGTCAAAGTTCCTCTAGGTAACGTAAGATATGCT gave a PBM binding z-score of 0.145.

As to CGAACTAGGTCATTGACAGGACCGTGAATAGTAA, the PBM binding z-score was found to be 1.51.

Take CGTCCAAGGTCAGAGAGATCAGTGAATGCCGAGT: the PBM binding z-score is 3.72.

For the sequence CCTAACGGGTCACGAGGTTATAGCACGACGAGCG, the PBM binding z-score is 4.74.

The sequence CAAACTAGGTCACCGGAAGGGCAAAGTCCGCATG yielded a PBM binding z-score of 3.81.

Sequence TTACCAAGGTGAAGGGCGTTGATCCCTCTGTAGA registered a PBM binding z-score of 0.253.

For CCTAGCAGCCCAATCTGGGTCACTCAAGGCTTGA, the PBM binding z-score came out at 0.11.

Sequence CCTACTGGACCATCAGGTCATTGATATCAACGTT had a PBM binding z-score of 2.24.

In turn, CTTCCAAGGTCAAAGGTCAGTGAAGAGATGACGG yielded a PBM binding z-score of 6.57.

The sequence CCTCGGAGGACATCAGGAGGTCAGAGCTGCCAGA came in with a PBM binding z-score of 1.99.

In the case of CGTCCAAGGTAATAGGAGGTCAGTGAAGACAGAT, the PBM binding z-score is 2.56.

In the case of CGTCCAAGGTCATAGGTGGTCAGTGAAGACAGAT, the PBM binding z-score worked out at 4.72.

TCACATAGGTAATACAGGTGAAAGTCGGCATCTA: the PBM binding z-score turned out to be 1.09.

GTACCAACGTGAATAGGTCGTTGATGAGTAGGCG: the PBM binding z-score was -0.204.

Sequence CGTAGCAGGCCAGGGTCACTCAAGCATTTCGCTT came in with a PBM binding z-score of 2.59.

As to ATTTGTAGGTTAAGGGTCATTCAGGTTGGTTCGC, the PBM binding z-score came out at 6.08.

In turn, TCATATAGGTAAATGCTAGGCGAAAGTCCGATCT registered a PBM binding z-score of 0.812.

The sequence CCAGACAGGTGAGAAGGTTACTCAGCCTCGATTA displayed a PBM binding z-score of 0.635.

For CAAACTAGGTCAAGGTCAGAGTCGGTTTGTGCCA, the PBM binding z-score amounted to 3.93.

ACTCGCAGGCCAAGTTTGGGTCACTCAAACAAAG registered a PBM binding z-score of 0.787.

In the case of CCAACTGGGGCAGAAAGGTTACCATACCATCCGG, the PBM binding z-score is 0.976.

Turning to CGTCTAAGTTCAACTAAGGTAACGTAAAGCACGC, the PBM binding z-score came to 4.12.

GGAACAAGGGCAAAGTTGATAGCATCTGTCGACG returned a PBM binding z-score of 0.828.

On to TCTTGTAGATAAAAGGTTAAGAAAGCCGAAGCCT, for which the PBM binding z-score turned out to be 1.2.

Regarding TCTTGTAGACCAAGCAGGTTAAGAAAGCCTGAGT, the PBM binding z-score worked out at 0.582.

In turn, ATACCAAGGTGATCGTGAGGTTGTTGATACTAAC came in with a PBM binding z-score of 0.679.

Regarding ACGATTAGTTGAGACGAGGGCAACCGATAGGTTG, the PBM binding z-score amounted to 0.249.
